In the OligoGym collection:

molecular target: EIF4EBP2; experiment: pooled miR-30 sensor sort-seq; sequence = guide strand; details: shRNA
Note: reference of the scale not given here.

Sequence | sensor-assay potency score (higher = more potent)
AATTGTTTACTTCTACTTTGGA | 0.534
TTTCTGTCATAAATGATTCGAG | -0.301
AAACTTTCTGTCATAAATGATT | -1.63
TGATTCGAGTTCCTCCCGGTGT | -0.789
ATGTTTCCTGTCGTGATTGTTC | -0.959
TCCAACAGAAACTTTCTGTCAT | -0.136
TAAATGATTCGAGTTCCTCCCG | 0.0359
TTGTTCAAGTTGTTCAAATTGT | -0.233
TCGCTGATGGCCACGGTGCGGG | -1.63
TTCAATTAAGGTGCCAGGGCTA | -0.657
TCAAATTGTTTACTTCTACTTT | -0.42
AATAGTCATGAGGTAGCTGCGC | -0.823
TTGTTCAAATTGTTTACTTCTA | -0.655
TGTTCAAATTGTTTACTTCTAC | -0.311
TGGTGCAATAGTCATGAGGTAG | -1.72
ATAGTCATGAGGTAGCTGCGCG | -0.462
TACTTTGGAGTCTTCAATTAAG | -1.27
TTGGAGTCTTCAATTAAGGTGC | -0.116
TTCTGTCATAAATGATTCGAGT | -1.23
AAATGATTCGAGTTCCTCCCGG | -0.69
TAGTCATGAGGTAGCTGCGCGG | -1.17
AATGATTCGAGTTCCTCCCGGT | 0.498
TTCTACTTTGGAGTCTTCAATT | -1.52
TACTTCTACTTTGGAGTCTTCA | -0.613

molecular target: ELF2; experiment: as above; details: shRNA

Sequence | sensor-assay potency score (higher = more potent)
TTTCACTTTTGTCATCATCTAT | -0.516
TTGTCTTATCTGTACAGTGTGC | -0.612
TTGTCTGCAGTTGACACTGTGC | -0.232
TTGAACTGATATACAAGCCTCT | 0.343
TTTTATCTTGAAGTAGATCTAA | -0.166
TTCACTTTTGTCATCATCTATG | -0.773
TATGTTTTTCGGCATATCCTTG | -0.943
TAGTAGTATCTCAAAGCTCGTC | -0.0908
TGTCATTACAACAGGTACCTGC | 0.12
TTTGTCTGCAGTTGACACTGTG | 0.266
TTCTTCTGCCACATCTTGCATC | -0.811
TATGACTGCACTGATAACTCGA | 0.372
TTGATAGTCTCATTACAGGTGT | -0.336
ATCATCATAAACCAGAACCTGG | -0.854
